The sample as a whole holds a higher share of hits than the screen did.
HT1080NT lethal – kills 2HG-producing HT-1080-NT fibrosarcoma cells; HT-1080-NT fibrosarcoma viability, CellTiter-Glo ATP luminescence, 48 h; Potency, µM (series often up to 46.1 µM), inactives show at the top dose activity, negative = less viability, actives largely listed as cytotoxic; hit rate 1.6% among 360,000; AID 686970;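 also: NT is the 2HG producing partner of a matched IDH1 knockdown line; potency is read from the fitted curve at half-maximal effect; 0% = DMSO-treated cells and -100% = media-only wells without cells; nearly all actives have a fitted effect of over 55% in size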
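Viability of the 2HG-overproducing fibrosarcoma line after 48 hours of compound exposure at 37 degrees C was determined by luminescence with CellTiter-Glo, and concentration-effect curves were then fitted and categorized.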
HT1080 IDH1KD tx – HT-1080 IDH1 knockdown cell toxicity (counter line) | Potency, µM (series often up to 46.1 µM), for inactives: top-dose activity, negative = toxicity, actives largely listed as cytotoxic | HT-1080 IDH1 knockdown viability, ATP luminescence, 48 h | hit rate 2% among 360,000;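 also: potency is read from the fitted curve at half-maximal effect; 0% = DMSO wells and -100% = cell-free medium wells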
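IDH1KD HT-1080 cells, 750/well, RPMI + 5% FBS; compound pinned after 2 h settling; 48 h, 37 °C; CellTiter-Glo luminescence; % activity normalised to DMSO and no-cell wells; curves fitted, classed by r2 and efficacy.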
IL1B secr inh – inflammasome signaling inhibition, IL-1 beta readout; activity change, % at 57.5 µM; hit rate 4.7% among 360,000; THP-1 LPS/ATP IL-1B secretion, AlphaLISA, 16 h; stronger effect = lower value; in the data active = activity change below about -50%; inconclusive = mostly about -30% to -49%
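THP-1 cells pretreated 1 hr with compounds (up to 57.5 uM final), then stimulated with LPS (250 ng/mL final) plus ATP (1.25 mM final); secreted IL-1B measured by AlphaLISA after 16 hr, decreased signal indicating inhibition.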
DT40 TDP1 no CPT – qHTS for Inhibitors of human tyrosyl-DNA phosphodiesterase 1 (TDP1): qHTS in cells in absence of CPT; hit rate 15% among 420,000; Potency, µM (titrated, usually from 46.2 µM), for inactives: at the top dose activity change, negative = growth inhibition, most hits filed as inhibitors; DT40 Tdp1-/- hTDP1 cells, no CPT, ATP luminescence, 48 h; also: potency is read from the fitted curve at half-maximal effect; nearly all actives have a fitted effect of over 55% in size
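Cells were dispensed at 400 per well, compounds added by pin tool, plates incubated ≥48 hr at 37 °C, then CellTiter-Glo added for 30 min at room temperature before luminescence reading. Line: DT40 Tdp1-/- complemented with hTDP1; camptothecin omitted.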
ALOX12 inh – ALOX12 (human) lipoxygenase inhibition. purified 12hLO, xylenol orange hydroperoxide absorbance. Potency, µM (titrated, usually from 108 µM), inactives show at the top dose activity change, negative = inhibition, actives largely listed as inhibitors. P18054. hit rate 1.1% among 580,000. AID 1671190; also: potency is read from the fitted curve at half-maximal effect
Target sequence (P18054 whole entry, looked up): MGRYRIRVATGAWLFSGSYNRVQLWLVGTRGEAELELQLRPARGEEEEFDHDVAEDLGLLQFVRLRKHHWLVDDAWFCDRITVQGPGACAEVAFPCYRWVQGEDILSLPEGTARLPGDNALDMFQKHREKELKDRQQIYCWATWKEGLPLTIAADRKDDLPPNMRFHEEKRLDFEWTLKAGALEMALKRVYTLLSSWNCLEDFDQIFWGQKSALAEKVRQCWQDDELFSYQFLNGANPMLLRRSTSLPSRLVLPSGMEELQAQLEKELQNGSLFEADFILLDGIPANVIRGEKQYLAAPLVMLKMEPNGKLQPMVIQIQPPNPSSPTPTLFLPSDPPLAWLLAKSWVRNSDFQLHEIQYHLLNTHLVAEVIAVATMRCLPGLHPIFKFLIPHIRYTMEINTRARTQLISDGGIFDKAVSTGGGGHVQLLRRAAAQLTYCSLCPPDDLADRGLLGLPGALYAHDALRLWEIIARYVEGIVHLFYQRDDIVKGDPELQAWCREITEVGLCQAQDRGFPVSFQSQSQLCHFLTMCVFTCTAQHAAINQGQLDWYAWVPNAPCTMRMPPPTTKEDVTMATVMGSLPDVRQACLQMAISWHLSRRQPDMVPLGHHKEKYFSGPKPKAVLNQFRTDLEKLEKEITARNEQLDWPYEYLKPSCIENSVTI
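Purified human 12hLO (150 nM final) in 25 mM Hepes, 0.01% Triton X-100, pH 7.0 was preincubated 15 min at room temperature with compound. Then 40 uM arachidonic acid was added, 30 min. Hydroperoxide was read by Fe-XO absorbance ratio 573/405 nm.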
TDP1 cell CPT – growth inhibition of DT40 Tdp1-/-;hTDP1 cells with camptothecin (screen for TDP1 inhibitors) | chicken DT40 Tdp1-/-;hTDP1 cells + 20 nM CPT, ATP luminescence, 48 h | Potency, µM (series often up to 46.2 µM), inactives show at the top dose activity change, negative = growth inhibition, most hits filed as inhibitors | hit rate 12% among 420,000 | AID 686979; also: potency is read from the fitted curve at half-maximal effect; nearly all actives have a fitted effect of over 55% in size
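Chicken DT40 Tdp1-/- cells complemented with human TDP1, 400 cells/well, exposed to compounds plus 20 nM camptothecin for at least 48 h at 37 C; viability read as ATP content by CellTiter-Glo luminescence.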
* marks the source's active call; other numbers are inactive results; i = inactive; ? = inconclusive; . = no result shown; [ ] = remark or other dose. Unless noted, calls follow the shape of the dose curve; as a rule, active = well fitted curve in the direction sought with a large enough effect; inconclusive = small, poorly fitted or top-dose-only effect, or another doubt; inactive = no such curve, though single readings can be large; an effect the other way counts as inactive or inconclusive. Unless noted, % is scaled to controls: 0 for no effect and ±100 for the full control effect.

SMILES	HT1080NT lethal	HT1080 IDH1KD tx	IL1B secr inh	DT40 TDP1 no CPT	ALOX12 inh	TDP1 cell CPT
Cc1ccc(C)c(Nc2cc(C(=O)NC3CCCC3)c3ccccc3n2)c1	.	.	.	?	-16%	-18%
CCCNC(=O)Cc1ccc(N(Cc2ccc(OC)cc2)C(=O)c2ccco2)cc1	.	.	.	.	13%	.
COc1ccc(-n2cnc3cc([N+](=O)[O-])ccc32)cc1	7%	14%	-29	-17%	-15%	2%
Cc1ccc(S(=O)(=O)c2cn(C)c3cc(N4CCN(C)CC4)c(F)cc3c2=O)cc1	-1%	3%	-97*	?	9%	?
C=C(C)C1CC=C(C)C(COc2ccc3ccc(=O)oc3c2)C1(C)CCC(=O)OC (configuration not stated)	.	.	.	.	-18%	.
CCCCCCCCN1C(=O)[C@H](CC(=O)NCCC(C)C)C[C@@]2(C(=O)OCC)CCCC=C12	?	?	?	12µM*	?	13µM*
CCOC(=O)C1(CCOc2ccccc2)CCN(C(=O)c2ccc(-n3cccn3)cc2)CC1	-21%	?	-27	21µM*	7%	?
Cc1ccc(N=Nc2ccc(C)cc2NC(=O)Nc2ccccc2F)cc1	-1%	5%	7	21µM*	16%	?
Cc1nn(C)c(=O)n1-c1ccccc1	17%	13%	-5	-7%	32%	14%
Cc1ccc(C)c(N2CCN(C(=O)c3ccc4nc(N5CCOCC5)sc4c3)CC2)c1	1%	-13%	23	13µM*	8%	?
COc1cccc(NC(=O)CSC2=Nc3ccccc3C3=NC(CCC(=O)NCc4ccco4)C(=O)N23)c1 (configuration not stated)	.	.	.	?	-14%	?
O=C(CCc1ccccc1)NC(=S)NCc1ccco1	-6%	-9%	1	21µM*	-24%	12%
COc1cc(OC)c(/C=N/NC(=O)c2ccncc2)c(OC)c1	3%	-1%	2	-7%	-7%	0%
O=C(NC1CCCC1)c1ccc(CSc2nc3cccnc3n2Cc2ccccc2)cc1	.	.	.	16µM*	2%	?
CN(CC1COCCO1)C(=O)c1coc(COc2ccc3c(c2)OCO3)n1 (configuration not stated)	.	.	.	.	6%	.
CC(C)(CNC(=O)C1C2CCC(C2)C1C(=O)O)CNC(=O)C1C2CCC(C2)C1C(=O)O (configuration not stated)	.	.	.	.	0%	.
COc1ccc(-c2nc(C)c(CCNC(=O)c3ccc(F)c(F)c3)s2)cc1	.	.	.	.	-1%	.
Cc1ccc(NC(=O)c2ccc(NC(=O)c3ccccc3)cc2)cc1C	?	?	0	?	-9%	13µM*
CC1CCc2c(nc3ncnn3c2NCCc2ccccc2F)C1 (configuration not stated)	-2%	-9%	.	13µM*	-3%	?
CCOc1ccc(Br)cc1C1=NN(C(C)=O)C(c2ccc([N+](=O)[O-])s2)O1 (configuration not stated)	23µM*	?	-26	8.2µM*	-8%	18µM*
O=C1c2cccnc2-c2ncccc21	19%	11%	6	-15%	-4%	1%
O=C1CCCN1CCCN1C(=O)[C@@H]2C[C@@H](O)CN2C2(CNC2)C1=O	.	.	.	.	12%[176 µM]	.
Cc1ccccc1OCC(=O)NCC(=O)N/N=C/c1cccc([N+](=O)[O-])c1	.	.	.	.	-5%	.
CN(C)c1cc(NC(=O)CNC(C)(C)C)c(O)c2c1C[C@H]1C[C@H]3[C@H](N(C)C)C(=O)C(C(N)=O)=C(O)[C@@]3(O)C(=O)C1=C2O	.	.	.	4%	.	10%
COc1cccc([S+](=O)([O-])N2CCn3c(nn(-c4ccc(F)cc4F)c3=O)C2)c1	.	.	.	.	28%	.
SMILES	HT1080NT lethal	HT1080 IDH1KD tx	IL1B secr inh	DT40 TDP1 no CPT	ALOX12 inh	TDP1 cell CPT
Cc1cc(NC(=O)c2ccc(-c3ccc(Br)cc3)o2)cc(-c2nc3ncccc3o2)c1O	.	.	.	-15%	-9%	-23%
COc1ccccc1CNC(=O)c1cc(C)nn1-c1ccccc1	5%	6%	1	12%	0%	2%
N/C(Cc1ccc([N+](=O)[O-])cc1)=N\OC(=O)c1cccc(Br)c1	0%	7%	-5	?	-4%	15µM*
COc1ccc(CCNC(=O)c2cccc(-n3c(C)nc4cccnc43)c2)cc1OC	.	.	.	?	-30%	-21%
Cc1cccc(Nc2c([N+](=O)[O-])c(=O)n(C)c3ccccc23)c1	-1%	-15%	22	?	-6%	?
COc1ccc(OCCSc2ccc(S(=O)(=O)N3CCCC3)cn2)cc1	1%[9.24 µM]	-22%	-1	?	-1%	?
COc1ccc(C(C)(O)c2nc(-c3ccoc3)cs2)cc1 (configuration not stated)	19%	-15%	9	?	28µM*	?
O=C(c1ccoc1)N1CCN(C(=O)c2nnn3c2COC(c2ccccc2)C3)CC1 (configuration not stated)	.	.	.	.	-18%	.
CCCCc1ccc(C(=O)N/C(=C\c2ccc(C)cc2)C(=O)NC2CCCCC2)cc1	.	.	.	15µM*	?	9.2µM*
CCC[C@H]1CN(C(=O)CCc2ccccc2C)C[C@@H]1N	.	.	.	.	12%	.
CCC(C)(C)NC(=O)CSc1nnc(N2CCCC2)n1-c1ccc(C)cc1	.	.	.	.	55%	.
O=[N+]([O-])c1cccc(/C=N/Nc2cc(N3CCOCC3)ncn2)c1	-3%	13%	-68*	?	20%	?
Cc1cccc(N2CCN(C(=O)CCC(=O)NNc3nc4ccccc4c4nc(C)nn34)CC2C)c1 (configuration not stated)	.	.	.	23µM*	-10%	18µM*
CN(C)S(=O)(=O)c1ccc(Cl)c(NC(=O)CN2CCN(Cc3ccc4c(c3)OCO4)CC2)c1	0%	-3%	15	21µM*	3%	?
O=C(/C=C/NNC(=O)c1ccccc1)c1ccc(Br)cc1	?	?	81	4.6µM*	i	3.3µM*
O=C(COC(=O)c1ccc(O)cc1O)NC1CCCCCC1	-2%	0%	48	?	290%	?
Cc1cc(Cl)ccc1OCC(=O)Nc1ccncc1	?	-11%	?	5.8µM*	-63%	?
COc1cccc(/C(O)=C/c2nc3ccc(C(=O)NCCc4cccc(C)c4)cc3[nH]c2=O)c1	?	?	0	-88%	-21%	-87%
CCC1CCc2nc3sc(C(=O)Nc4cccc(C(F)(F)F)c4)c(N)c3cc2C1 (configuration not stated)	.	.	.	18µM*	-15%	?
COc1ccc(C(=O)NCC(c2ccc3c(c2)OCO3)N2CCN(C)CC2)cc1 (configuration not stated)	.	.	.	-23%	0%	1%

Source: PubChem (National Center for Advancing Translational Sciences (NCATS))
